Where a structure was tested more than once in an assay, its records may differ in their call. Active and inactive are the calls of the source. Rule for the calls: active = hit-call score of the fitted dose curve at least 0.9, where 1 is the maximum; inactive = score below 0.9.
Legend:
Conditions in all cases: primary human HUVEC with PBMC; actives raise or lower the signal
[1] = read-out: Interleukin-1 alpha (IL1a), IL1A (gene 3552); test: BSK_LPS_IL1a: BioMAP Diversity Plus: LPS Assay for Interleukin-1 alpha (IL1a) Biomarker Activity (AID 2283080)
Summary of the method: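 Human umbilical vein endothelial cells co-cultured with PBMC and stimulated with LPS; IL-1a measured by ELISA 24 h after dosing. Bidirectional fitting against DMSO; cytotoxicity checked by SRB staining in parallel cultures.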

[2] = read-out: Monocyte Chemoattractant Protein-1 (MCP1), CCL2 (gene 6347); test: BSK_LPS_MCP1: BioMAP Diversity Plus: LPS Assay for Monocyte Chemoattractant Protein-1 (MCP1) Biomarker Activity (AID 2283081);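 for AC50: secreted MCP-1 protein quantified by ELISA in culture supernatant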
Summary of the method: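 Human umbilical vein endothelial cells co-cultured with PBMC, LPS-stimulated; secreted MCP-1 measured by ELISA 24 h after compound addition. Bidirectional curve fitting against DMSO baseline; SRB total-protein staining in parallel cultures for cytotoxicity.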

[3] = BSK_LPS_PGE2: BioMAP Diversity Plus: LPS Assay for Prostaglandin E2 (PGE2) Biomarker Activity (AID 2283082);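 for AC50: secreted prostaglandin E2 measured by ELISA in LPS-stimulated co-culture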
Summary of the method: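 HUVEC plus PBMC co-culture stimulated with LPS; secreted PGE2 quantified by ELISA 24 h after chemical dosing. Activity fitted bidirectionally against DMSO as negative control and baseline; parallel SRB total-protein staining served as cytotoxicity check.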

[4] = read-out: Macrophage colony-stimulating factor (MCSF), CSF1 (gene 1435); test: BSK_LPS_MCSF: BioMAP Diversity Plus: LPS Assay for Macrophage colony-stimulating factor (MCSF) Biomarker Activity (AID 2283083)
Summary of the method: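 HUVEC–PBMC co-culture, M-CSF measured by ELISA 24 h after chemical dosing. Fitted in both directions relative to DMSO as negative control; overt cytotoxicity assessed by SRB total-protein staining in parallel cultures.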

[5] = read-out: Tissue Factor, F3 (gene 2152); test: BSK_LPS_TissueFactor: BioMAP Diversity Plus: LPS Assay for Tissue Factor Biomarker Activity (AID 2283084)
Summary of the method: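 Human umbilical vein endothelial cells co-cultured with PBMC were dosed with compound. Cell-surface CD142 was measured by ELISA 24 h later. Activity was fitted bidirectionally against DMSO, with SRB total-protein staining in parallel cultures for cytotoxicity.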

[6] = read-out: Tumor necrosis factor (Homo sapiens) (UniProt P01375); test: BSK_LPS_TNFa: BioMAP Diversity Plus: LPS Assay for Tumour Necrosis Factor alpha (TNFa) Biomarker Activity (AID 2283085);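 for AC50: TNFa protein level quantified by ELISA in the co-culture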
Summary of the method: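 Human umbilical vein endothelial cells co-cultured with PBMC were exposed to test chemical and TNFa measured by ELISA 24 h after dosing. Bidirectional curve fitting was done relative to DMSO as negative control and baseline.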

[7] = read-out: Vascular cell adhesion molecule 1 (VCAM1), VCAM1 (gene 7412); test: BSK_LPS_VCAM1: BioMAP Diversity Plus: LPS Assay for Vascular cell adhesion molecule 1 (VCAM1) Biomarker Activity (AID 2283086)
Summary of the method: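 Human umbilical vein endothelial cells co-cultured with peripheral blood mononuclear cells under LPS stimulation were exposed to test chemical for 24 h. VCAM-1 levels were then measured by ELISA, with bidirectional curve fitting relative to DMSO as negative control and baseline.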

[8] = read-out: CD38, CD38 (gene 952); test: BSK_SAg_CD38: BioMAP Diversity Plus: SAg Assay for CD38 Biomarker Activity (AID 2283087)
Summary of the method: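 Fluorescence ELISA of cell-surface CD38 served as the read-out, with either increase or decrease fitted against DMSO controls. Cells were a human umbilical vein endothelium plus PBMC co-culture under SEB/TSST-1 stimulation, measured 24 h after dosing.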

[9] = read-out: CD40, CD40 (gene 958); test: BSK_SAg_CD40: BioMAP Diversity Plus: SAg Assay for CD40 Biomarker Activity (AID 2283088)
Summary of the method: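 HUVEC plus PBMC co-culture, superantigen-activated, with CD40 read by ELISA 24 h after dosing. Curves fitted in both directions against DMSO. Overt cytotoxicity checked by parallel SRB total-protein staining.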

[10] = read-out: CD69, CD69 (gene 969); test: BSK_SAg_CD69: BioMAP Diversity Plus: SAg Assay for CD69 Biomarker Activity (AID 2283089);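 for AC50: cell surface CD69 protein quantified by ELISA with fluorescence detection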
Summary of the method: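 ELISA, fluorescence read-out: CD69 on human umbilical vein endothelial cell + PBMC co-culture, 24 h post-dosing. Gain or loss of signal fitted bidirectionally against DMSO baseline.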

Chain of Tumor necrosis factor (Homo sapiens) (P01375 whole entry, looked up): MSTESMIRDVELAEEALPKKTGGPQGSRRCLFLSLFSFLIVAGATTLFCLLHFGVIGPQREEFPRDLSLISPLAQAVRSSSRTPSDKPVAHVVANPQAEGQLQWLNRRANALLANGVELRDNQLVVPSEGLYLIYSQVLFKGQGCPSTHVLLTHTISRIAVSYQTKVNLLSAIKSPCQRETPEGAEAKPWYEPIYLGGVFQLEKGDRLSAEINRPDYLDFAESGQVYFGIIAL

Row | SMILES | outcome [1] | outcome [2] | AC50 [3] | outcome [4] | outcome [5] | outcome [6] | outcome [7] | outcome [8] | outcome [9] | outcome [10] | outcome [3] | AC50 [6] | AC50 [1] | AC50 [2] | AC50 [4] | AC50 [5] | AC50 [7] | AC50 [8] | AC50 [9] | AC50 [10]
1 | CCCCC(C#N)(Cn1cncn1)c1ccc(Cl)cc1 (stereo unspecified) | inactive | inactive | 12 µM (active) | inactive | inactive | inactive | inactive | inactive | inactive | inactive |  |  |  |  |  |  |  |  |  | 
2 | CCOc1nc(C(Cl)(Cl)Cl)ns1 | inactive | inactive |  | inactive | inactive | inactive | inactive | inactive | inactive | inactive | inactive |  |  |  |  |  |  |  |  | 
3 | CC(C)Nc1nc(Cl)nc(NC(C)C)n1 | inactive | inactive |  | inactive | inactive |  | inactive | inactive | inactive | inactive | inactive | 7.35 µM (active) |  |  |  |  |  |  |  | 
4 | Cc1ccc(N=CN(C)C=Nc2ccc(C)cc2C)c(C)c1 |  |  | 11.6 µM (active) |  |  |  |  |  |  |  |  | 33.6 µM (active) | 30.2 µM (active) | 31.7 µM (active) | 32.6 µM (active) | 32.6 µM (active) | 26.6 µM (active) | 29.1 µM (active) | 31.9 µM (active) | 31.5 µM (active)
5 | CC1(C)CCC(=Cc2ccc(Cl)cc2)C1(O)Cn1cncn1 (stereo unspecified) | inactive | inactive |  | inactive | inactive | inactive | inactive | inactive | inactive | inactive | inactive |  |  |  |  |  |  |  |  | 
6 | CC(C)N1C(=O)N(c2ccccc2)CSC1=NC(C)(C)C |  |  | 33.2 µM (active) |  |  |  |  |  |  |  |  | 32.1 µM (active) | 30.6 µM (active) | 30.5 µM (active) | 18.9 µM (active) | 32.6 µM (active) | 31.6 µM (active) | 30.7 µM (active) | 33.4 µM (active) | 30.3 µM (active)
7 | CC1(C)CON(Cc2ccccc2Cl)C1=O | inactive | inactive |  | inactive | inactive | inactive | inactive | inactive | inactive | inactive | inactive |  |  |  |  |  |  |  |  | 
8 | CC(C)NC(=O)N1CC(=O)N(c2cc(Cl)cc(Cl)c2)C1=O | inactive | inactive |  | inactive | inactive | inactive | inactive | inactive | inactive | inactive | inactive |  |  |  |  |  |  |  |  | 
9 | O=P(O)(O)CCCl | inactive | inactive |  | inactive | inactive | inactive | inactive | inactive | inactive | inactive | inactive |  |  |  |  |  |  |  |  | 
10 | CCSC(=O)N1CCCCCC1 | inactive | inactive |  | inactive | inactive | inactive | inactive | inactive | inactive | inactive | inactive |  |  |  |  |  |  |  |  | 
11 | O=c1n(Cl)c(=O)n(Cl)c(=O)n1Cl | inactive | inactive |  | inactive |  | inactive | inactive | inactive | inactive | inactive | inactive |  |  |  |  | 0.966 µM (active) |  |  |  | 
12 | COC(=O)NS(=O)(=O)c1ccc(N)cc1 | inactive | inactive |  | inactive | inactive | inactive | inactive | inactive | inactive | inactive | inactive |  |  |  |  |  |  |  |  | 
13 | CC(C)N1C(=O)c2ccccc2NS1(=O)=O | inactive | inactive |  | inactive | inactive | inactive | inactive | inactive | inactive | inactive | inactive |  |  |  |  |  |  |  |  | 
14 | CSC(=O)c1c(C(F)F)nc(C(F)(F)F)c(C(=O)SC)c1CC(C)C |  | inactive |  |  | inactive | inactive | inactive |  |  | inactive | inactive |  | 15.1 µM (active) |  | 20 µM (active) |  |  | 20.8 µM (active) | 34 µM (active) | 
15 | CO/N=C(/C1=NOCCO1)c1ccccc1Oc1ncnc(Oc2ccccc2Cl)c1F | inactive |  |  |  | inactive | inactive | inactive |  |  |  | inactive |  |  | 22.1 µM (active) | 19.2 µM (active) |  |  | 22.3 µM (active) | 14.9 µM (active) | 9.36 µM (active)
16 | CCNP(=S)(OC)O/C(C)=C/C(=O)OC(C)C (stereo unspecified) | inactive | inactive |  | inactive | inactive | inactive | inactive | inactive | inactive | inactive | inactive |  |  |  |  |  |  |  |  | 
17 | COCC(C)N(C(=O)CCl)c1c(C)csc1C (stereo unspecified) | inactive | inactive |  | inactive | inactive | inactive | inactive | inactive | inactive | inactive | inactive |  |  |  |  |  | 3.97 µM (active) |  |  | 
18 | CNC(=O)N(C)c1nnc(C(C)(C)C)s1 | inactive | inactive |  | inactive | inactive | inactive | inactive | inactive | inactive | inactive | inactive |  |  |  |  |  |  |  |  | 

From PubChem BioAssay (EPA / NIEHS)
